Screens (PubChem)
BAZ2B inh – BAZ2B (human) inhibition; Q9UIF8; AlphaScreen BAZ2B-H3K14Ac peptide displacement; Potency, µM (highest dose often 114 µM), hits mostly inhibitors; 4.4% of 360,000 active; AID 504333; also: nearly all actives have a fitted effect of over 60% in size
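BAZ2B (50 nM) with biotin-H3(5-23)K14Ac peptide (50 nM) in PBS pH 7.4, 0.01% Tween-20, preformed 30 min, then compound 30 min at room temperature; top concentration 110uM. AlphaScreen streptavidin donor/nickel chelate acceptor beads (10 ug/mL final), 20 min dark, signal read.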
HP1b binding inh – blocks HP1-beta chromodomain binding to methylated histone tails | P83916 | AlphaScreen HP1-beta / biotin-H3K9me3 peptide binding | Potency, µM (series often up to 114 µM), hits mostly inhibitors | 0.56% of 390,000 active; also: nearly all actives have a fitted effect of over 70% in size
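HP1-beta protein (50 nM final) preincubated 30 min at room temperature with biotinylated H3(1-18)K9me3 peptide (50 nM) in PBS pH 7.4, 0.01% Tween-20, then compound added for 30 min. AlphaScreen streptavidin donor/nickel chelate acceptor beads (10 ug/mL final), 30 min dark, luminescence read.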
JMJD2A Tudor inh – inhibitors of human JMJD2A Tudor domain. AlphaScreen JMJD2A-Tudor / H3K4me3 peptide binding. Potency, µM (top dose mostly 114 µM), actives largely listed as inhibitors. 4.4% of 390,000 active. AID 504339; also: nearly all actives have a fitted effect of over 50% in size
PI5P4Ka inh – blocks human PI5P4K alpha kinase activity | P48426 | PI5P4Kalpha enzyme, ADP-Glo luminescence, 60 min; stronger effect = lower value | max response, % | 1.2% of 330,000 active | AID 652105; active = max response of -50% or lower; inconclusive = between -30% and -50%; inactive = -30% or higher; also: value at the top dose of about 77 µM
Target sequence (P48426 whole entry, looked up): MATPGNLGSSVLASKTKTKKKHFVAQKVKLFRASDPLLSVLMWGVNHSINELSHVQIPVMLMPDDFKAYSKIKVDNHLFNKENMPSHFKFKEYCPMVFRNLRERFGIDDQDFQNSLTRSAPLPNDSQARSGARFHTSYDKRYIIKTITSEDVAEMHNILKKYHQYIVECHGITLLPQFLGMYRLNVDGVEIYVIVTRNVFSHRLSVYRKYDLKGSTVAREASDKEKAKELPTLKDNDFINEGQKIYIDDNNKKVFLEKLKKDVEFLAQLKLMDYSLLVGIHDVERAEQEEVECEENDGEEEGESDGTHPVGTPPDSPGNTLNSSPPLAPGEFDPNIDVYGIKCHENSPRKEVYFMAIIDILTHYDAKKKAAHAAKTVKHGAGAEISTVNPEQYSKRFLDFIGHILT
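Quantitative HTS of the MLSMR library against PI5P4Kalpha with substrate. ATP added last at 5 microM final; room temperature, 60 minutes. Remaining ATP depleted, ADP converted and read as luminescence.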
KDM4E inh – inhibitors of human JMJD2E histone demethylase; 1.6% of 230,000 active; Potency, µM (highest dose often 57.1 µM), actives largely listed as inhibitors; JMJD2E catalytic domain, FDH-coupled NADH fluorescence (FDH is formaldehyde dehydrogenase); B2RXH2; active = well fitted inhibition curve with a large enough effect, not every such curve was filed as active; inconclusive = small, poorly fitted or top-dose-only effect, or another doubt; inactive = no such curve, though single readings can be large or run the other way; also: nearly all actives have a fitted effect of over 50% in size
L3MBTL1 inh – L3MBTL1 (human) inhibition; Potency, µM (titrated, usually from 57.1 µM), most hits filed as inhibitors; AlphaScreen L3MBTL1–H3K9me1 peptide binding; 0.66% of 230,000 active; Q9Y468; also: nearly all actives have a fitted effect of over 60% in size
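AlphaScreen proximity signal between nickel-chelate acceptor and streptavidin donor beads (final 10 ug/mL) reports binding of 50 nM L3MBTL1 to 75 nM biotin-H3 K9me1 peptide; complex incubated with compounds 30 min at room temperature; cefsulodin titration as control.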
Hits are given with their value; n = inactive; u = inconclusive; x = no result shown. Sampled rows, rich in hits. Any-hit rate of the full collection: about 5.7%. Unless noted, calls follow the shape of the dose curve; as a rule, active = well fitted inhibition curve with a large enough effect; inconclusive = small, poorly fitted or top-dose-only effect; inactive = no such curve, though single readings can be large or run the other way.

SMILES | BAZ2B inh | HP1b binding inh | JMJD2A Tudor inh | PI5P4Ka inh | KDM4E inh | L3MBTL1 inh
O=C(Nc1nccs1)c1ccccn1 | x | n | 79µM | n | n | u
C=CCOC(/C=C/c1ccccc1)CC (configuration not stated) | x | n | n | x | x | x
CCC(c1nnnn1Cc1cccs1)N1CCN(C2CCCC2)CC1 (configuration not stated) | n | n | n | n | n | x
Cn1c(CCNC(=O)OC(C)(C)C)n[nH]c1=S | n | n | 40µM | n | n | n
Cc1ccc(-c2nc(C(=O)NCc3ccc(Cl)cc3)c3n2CCCCC3)cc1 | n | n | n | x | x | x
CCc1nc(N2CCN(Cc3ccc4c(c3)OCO4)CC2)c2oc3ccccc3c2n1 | 71µM | u | u | n | u | n
Cc1cccc(-c2sc(Nc3ccccc3)n[n+]2-c2ccc(F)cc2)c1 | n | n | n | n | x | n
COc1cccc(NC(=O)c2ccc3nc(Cc4ccccc4)oc3c2)c1 | n | n | n | x | x | x
O=C(N/N=C/c1cc(Br)cc(Br)c1O)c1ccncc1 | 8.9µM | n | 13µM | n | u | 25µM
CC1(C)CC(=O)C2=C(C1)N1C(=C(C#N)C2c2ccccc2Cl)N=C(N)c2ccccc21 (configuration not stated) | u | n | u | n | n | n
O=C(NCCCn1ccnc1)/C(=C/c1ccccc1)NC(=O)c1ccccc1 | u | n | 45µM | n | n | n
CCCCC(=O)NC(=S)NNC(=O)CC#N | n | n | 18µM | x | n | x
Cc1cccc(N2CCN(C(=O)Cn3sc4nc(C)cc(C)c4c3=O)CC2C)c1 (configuration not stated) | u | 8.9µM | 3.2µM | -55 | u | x
COc1ccccc1NC(=O)C1CCCN(c2ncnc3onc(-c4ccc(F)cc4)c23)C1 (configuration not stated) | n | n | n | x | x | x
COc1ccc(S(=O)(=O)NC2CCCCC2)cc1-n1cnnn1 | n | n | 79µM | n | n | n
CN1/C(=C\C=C2/SC(=S)NC2=O)C(C)(C)c2ccccc21 | 7.9µM | u | u | -77 | n | n
O=C(CN1C(=O)C2(SCC(=O)N2c2ccc(F)c(F)c2)c2ccccc21)Nc1cccc(Cl)c1 (configuration not stated) | n | n | n | x | x | x
CN(C)S(=O)(=O)c1cccc(NC(=O)CN2C(=O)NC(CCc3ccccc3)C2=O)c1 (configuration not stated) | n | n | n | n | n | n
C/C=C/c1cc(CN2CCN(c3ccc(OC)cc3)CC2)c(O)c(OC)c1 | 28µM | 45µM | 45µM | n | n | n
O=C1c2ccccc2C(=O)N1c1noc2ccccc12 | x | x | n | x | x | x
CCCN1C(=O)/C(=C\C=C2\N(CC)c3ccccc3C2(C)C)SC1=S | 3.5µM | u | 8.9µM | n | u | u
COc1ccccc1NC(=O)C1=C(C)Nc2nc(-c3ccc(N(C)C)cc3)nn2C1c1ccncc1 (configuration not stated) | 50µM | n | u | x | n | n
O=C(O)c1ccc(-n2cccc2/C=C2/NC(=O)N(c3ccccc3)C2=O)cc1 | 13µM | 16µM | 25µM | u | n | x
O=C1C(=O)N(Cc2ccccc2)C(c2cccc(O)c2)/C1=C(\O)c1ccc2c(c1)OCCO2 (configuration not stated) | 56µM | n | n | n | x | x
CCC(CO)Oc1cc(NCc2ccccc2OC)c2ncn(C(C)C)c2c1 (configuration not stated) | x | n | u | n | x | n
SMILES | BAZ2B inh | HP1b binding inh | JMJD2A Tudor inh | PI5P4Ka inh | KDM4E inh | L3MBTL1 inh
CN(C)S(=O)(=O)c1cccc(NC(=O)c2cncc(Br)c2)c1 | n | n | n | n | n | n
Cc1ccc(Cn2ncc3c(NCCN(C)C)ncnc32)cc1 | n | n | n | n | x | x
Cc1cccc(C(=O)N/N=C/c2coc3ccccc3c2=O)c1 | n | n | n | u | x | x
COc1cc(/C=N/n2c(-c3cc(C)[nH]n3)n[nH]c2=S)cc(OC)c1OC | n | n | 1.4µM | n | n | n
CCCn1c(SC(C)C(=O)N2CCOCC2)nc2ccc(Br)cc2c1=O (configuration not stated) | n | n | n | n | x | n
S=c1[nH]ncc2ccccc12 | n | n | 50µM | x | n | n
